# From PubChem
# GLP-1R agonist = agonists of human GLP-1 receptor | HEK293 GLP-1R CRE-luciferase, luminescence, 4-6 h; cells express a hypersensitive GLP-1R form | Potency, µM (highest dose often 45.6 µM), inactives show at the highest dose activation, usual class: activators | actives 0.007% (n = 380,000) | AID 624172; further: % of control where 0% means no effect
# Target sequence (P43220 whole entry, looked up): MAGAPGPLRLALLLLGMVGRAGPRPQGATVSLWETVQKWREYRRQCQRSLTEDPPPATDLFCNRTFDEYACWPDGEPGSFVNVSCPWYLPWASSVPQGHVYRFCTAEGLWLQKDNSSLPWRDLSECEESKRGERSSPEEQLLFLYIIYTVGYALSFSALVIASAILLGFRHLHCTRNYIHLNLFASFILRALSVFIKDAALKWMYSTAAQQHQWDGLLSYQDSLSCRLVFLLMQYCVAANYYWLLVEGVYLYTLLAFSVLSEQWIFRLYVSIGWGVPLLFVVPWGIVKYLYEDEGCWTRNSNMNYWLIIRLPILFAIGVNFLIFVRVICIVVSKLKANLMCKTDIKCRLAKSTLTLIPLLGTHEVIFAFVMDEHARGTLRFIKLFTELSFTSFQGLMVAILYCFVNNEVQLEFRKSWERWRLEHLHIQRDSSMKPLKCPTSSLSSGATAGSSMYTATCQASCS
# GLP1R cytotox = cytotoxicity in counter-screen for GLP-1R inverse agonists; HEK293 cAMP-luciferase reporter cells, luminescence, 24 h; Potency, µM (titrated, usually from 38.3 µM), for the others: at the highest dose activity change, negative = inhibition, actives largely listed as inhibitors; actives 0.13% (n = 410,000);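 further: loss of luciferase light is scored as toxicity; on the % scale 0 is the no-effect control and ±100 the full control effect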
#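 Compound-treated cells are incubated 24 hr at 37 deg C under 5% CO2 after a 12 hour attachment period, then luciferase detection reagent is added and luminescence is measured following 12 min at room temperature; lowered signal indicates toxicity.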
# GLP-1R inv ag = inverse agonists of human GLP-1 receptor; Potency, µM (series often up to 38.3 µM), without a hit: at the highest dose activity change, negative = inhibition, usual class: inhibitors; HEK293 GLP-1R CRE-luciferase, luminescence, 24 h; GLP-1R form is constitutively active; AID 624417; actives 1.6% (n = 410,000); P43220; further: on the % scale 0 is the no-effect control and ±100 the full control effect; nearly all actives have a fitted effect of over 55% in size
#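 Stable HEK293 clone (constitutively active GLP-1R + cAMP-response luciferase); 200 cells/uL plated, 12 h pre-culture, compound 24 hr, 37 deg C/5% CO2; detection reagent 12 min RT; luminescence.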
# Numbers without * were called inactive; ? = inconclusive; · = not tested or not shown. In the library only some 1.7% were active in any assay of this set; here they are far more common. The call rests on the fitted dose curve; in most records, active means well fitted curve in the direction sought with a large enough effect; inconclusive means small, poorly fitted or top-dose-only effect, or another doubt; inactive means no such curve, though single readings can be large; an effect the other way counts as inactive or inconclusive. Potency means the concentration at half of the fitted maximal effect.
SMILES,GLP-1R agonist,GLP1R cytotox,GLP-1R inv ag
CC1CCN(c2oc(-c3cccs3)nc2S(=O)(=O)c2ccc(Cl)cc2)CC1,·,-10%,-5%
O=C1c2ccccc2-c2nnc(-c3ccc(F)cc3)cc21,11%,-6%,-9%
CC(C)(C)C1CCc2c(sc(NC(=O)c3noc4c3CCCC4)c2C#N)C1 (stereo not given),·,-1%,2%
COc1ccc(NC(=O)Cn2c(=O)n(CCc3ccccc3)c(=O)c3sc4ccccc4c32)cc1,1%,1%,16%
Oc1c(N=NC(=S)Nc2ccccc2F)c2ccccc2n1Cc1ccccc1Cl,-3%,6%,-22%
CCN(CC(=O)Nc1c(F)cccc1F)C(=O)c1nc2nc(C)cc(C)n2n1,3%,-4%,4%
Cc1ccc(C(NC(=O)C2CCN(Cc3ccc(Oc4ccccc4)cc3)CC2)c2ccccn2)cc1 (stereo not given),-1%,-5%,?
CC1CC(C)CN(C(=O)C2CCN(S(=O)(=O)c3c(Cl)cccc3Cl)CC2)C1 (stereo not given),5%,-21%,?
CS(=O)(=O)Nc1cccc(NC(=O)C2Cc3c(-c4ccccc4)ccnc3O2)c1 (stereo not given),15%,-21%,0.89µM*
OCOCCCn1c(C2CCCN2c2nc(-c3ccc(F)cc3)cs2)nc2cc(Cl)c(N3CCCCC3)cc21 (stereo not given),-4%,-39%,7.9µM*
Cc1ccc(C)c(N(CC(=O)Nc2cc(Cl)ccc2Oc2ccccc2)S(C)(=O)=O)c1,-8%,-2%,5µM*
O=C(Nc1nccs1)C12CC3CC(C1)CC(C(=O)Nc1nccs1)(C3)C2,-23%,-14%,4.5µM*
COc1ccccc1CCNC(=O)CSc1nnc2ccc(-c3ccncc3)nn12,-1%,-3%,63%
Cc1ccc(C)c(Cn2c(=O)c3c(nc4n3CCN4c3ccccc3)n(C)c2=O)c1,·,-7%,3%
Cc1cccc(C(=O)NCC(c2ccco2)N2CCc3ccccc32)c1 (stereo not given),16%,-8%,?
CCCSc1ncc(Cl)c(C(=O)NCc2ccc(OC)cc2)n1,·,9%,-24%
CCSc1nnc(NC(=O)NC(CC)(C(F)(F)F)C(F)(F)F)s1,-30%,?,7.1µM*
COc1cccc(Cn2c(SCC(=O)N(C)c3ccccc3)nc3ccccc32)c1,·,-4%,?
COc1ccccc1/C=C/C(=O)Oc1cccc2cccnc12,7%,?,4.5µM*
COc1ccc(CNC(=S)N/N=C(\C)c2ccc(OC)cc2)cc1,24%,?,?
O=C(NC(=S)Nc1ccc(F)c(Cl)c1)C1CC1,17%,?,?
Nc1ccccc1Nc1cc(-c2cccc(Cl)c2)nn1-c1ccccc1,-30%,-27%,10µM*
CCN(CC(=O)NCc1ccc(Cl)cc1)C(=O)CSc1ccc(Br)cc1,0%,4%,6.3µM*
Cc1ccccc1Nc1scc(-c2ccc(Cl)cc2)[n+]1-c1ccccc1C,-1%,-19%,10µM*
O=C(CCl)N1CCN(S(=O)(=O)c2ccc3ccccc3c2)CC1,1%,?,10µM*
SMILES,GLP-1R agonist,GLP1R cytotox,GLP-1R inv ag
COc1ccc(NC(=O)Nc2cccc3c2O[C@H](CN(C)C(=O)Nc2ccc(C(F)(F)F)cc2)[C@@H](C)CN([C@H](C)CO)C3=O)cc1,-2%,0%,2%
COc1ccc(-c2nc3c(C(=O)NCCN(C)C)cccc3c3ccccc23)cc1,-23%,?,10µM*
Cc1cccc(NC(=O)c2cnccn2)c1,1%,0%,7%
CNC(=O)Nc1ccccc1C(=O)Nc1ccccc1,3%,-8%,23%
COC(=O)c1cccc(NC(=O)Nc2ccc(Cl)c(Cl)c2)c1,-17%,-28%,?
C/C(CC(=O)Nc1ccc(Cl)c(Cl)c1)=N\NC(=O)C(=O)N1CCCCC1,9%,-15%,?
COc1cc(C=O)ccc1OCCCOc1ccccc1C(=O)O,-4%,21%,2.2µM*
CC(C)(C)OC(=O)N(CCc1ccccc1)Cc1ccccc1OCc1ccc(NC(=O)C2CCC2)cc1,-2%,2%,3.5µM*
CCOC(=O)CN1C(=O)NC2(CCCc3ccccc32)C1=O (stereo not given),8%,0%,-27%
NNC(=O)CNC(c1ccccc1)c1cc(Br)ccc1NC(=O)c1cccc(Cl)c1 (stereo not given),-6%,-4%,?
COc1ccccc1NC(=S)NC1CCCCC1,0%,-1%,-19%
CCc1ccc2[nH]c(=O)c(CN(Cc3ccccc3)C(=O)Nc3ccccc3OC)cc2c1,11%,?,3.5µM*
Oc1ccc(Nc2ccnc3cc(Cl)ccc23)cc1,?,?,51%
CC(C)Oc1ccccc1C1CC(=O)Nc2cc3c(cc21)OCCO3 (stereo not given),?,?,-13%
Cc1ccc(CNC(=O)CNC(=S)N(Cc2ccccc2)Cc2ccccc2F)cc1,10%,17%,10µM*
CCCCN1C2=NCCCN2c2ccccc21,-5%,-11%,5%
O=C(COC(=O)c1ccc2ccccc2c1)NCc1ccccc1,-4%,-5%,37%
Cc1nn(-c2ccccc2)c2nc(C3CC3)cc(C(=O)Nc3cccc(F)c3)c12,·,-22%,5.6µM*
CCCCCCCCCCCCCCNCCO,11%,·,·
Cn1cc(C(=O)[C@@H]2CCc3[nH]cnc3C2)c2ccccc21,11%,·,·
Cc1ccc(CSc2nc3c(c(N(C)C)n2)CCCC3)cc1,5%,-10%,11µM*
Cc1ccccc1N(C(=O)c1cccs1)c1nc2ccccc2s1,0%,21%,2.2µM*
Cc1nn(-c2ccccc2)c(Cl)c1C(=O)NCC(C)C,1%,6%,-5%
CCc1ccc(-n2c(N3CCN(c4ccc(F)cc4)CC3)nc3ccccc3c2=O)cc1,·,1%,11µM*
COCCNC(=S)NCc1ccc2[nH]c3c(c2c1)CCCC3,-2%,4%,?
Cn1c(Cc2cccs2)nnc1SCC(=O)N1CCCc2ccccc21,-5%,-14%,-9%
CCN1C(=O)[C@H]2[C@@H](c3ccc(-c4cccc(Cl)c4)cc3)N[C@@](Cc3ccccc3)(C(=O)OC)[C@H]2C1=O,-2%,6%,7.9µM*
C#CCNC(=O)C1=C[C@H](c2ccc(Br)cc2)[C@@H](CCCO)[C@H](OCC)O1,4%,0%,-17%
Cc1c(C)n(Cc2ccccc2)c2ccc(C(=O)NCCN3CCOCC3)cc12,4%,-14%,?
